According to PubChem BioAssay (NCI):
About 83,000 compounds went through this panel and 20% of them were active in at least one assay; those are over-represented in the sample as a whole.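 Single-dose data. Exposure time 48 hours. Values below 10 considered active.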 A number with no mark means an inactive call. The source made the active and inactive calls.

Key:
Assay in all cases: NCI-60 one-dose screen, 48 h (100 = growth as untreated, 0 = no growth, -100 = all killed)
[1] = system: SK-MEL-2 melanoma; conditions: 10 µM unless noted
[2] = system: SN12C renal; conditions: 10 µM unless noted
[3] = system: UO-31 renal; conditions: 10 µM unless noted
[4] = system: TK-10 renal; conditions: 10 µM unless noted
[5] = system: ACHN renal; conditions: 10 µM unless noted
[6] = system: A498 renal; conditions: 10 µM unless noted
[7] = system: CCRF-CEM leukemia; conditions: 10 µM unless noted
[8] = system: MOLT-4 leukemia; conditions: 10 µM unless noted
[9] = system: SR leukemia; conditions: 10 µM unless noted
[10] = system: RPMI-8226 leukemia; conditions: 10 µM
[11] = system: OVCAR-8 ovarian; conditions: 10 µM unless noted
[12] = system: OVCAR-5 ovarian; conditions: 10 µM unless noted
[13] = system: OVCAR-4 ovarian; conditions: 10 µM unless noted
[14] = system: SK-OV-3 ovarian; conditions: 10 µM
[15] = system: IGROV1 ovarian; conditions: 10 µM unless noted
[16] = system: OVCAR-3 ovarian; conditions: 10 µM unless noted
[17] = system: HS 578T breast; conditions: 10 µM unless noted
[18] = system: CAKI-1 renal; conditions: 10 µM unless noted
[19] = system: NCI/ADR-RES ovarian; conditions: 10 µM unless noted

| Compound | growth [1] | growth [2] | growth [3] [%] | growth [4] [%] | growth [5] [%] | growth [6] | growth [7] | growth [8] | growth [9] | growth [10] | growth [11] | growth [12] | growth [13] | growth [14] | growth [15] | growth [16] | growth [17] [%] | growth [18] | growth [19] |
| --- | --- | --- | --- | --- | --- | --- | --- | --- | --- | --- | --- | --- | --- | --- | --- | --- | --- | --- | --- |
| Cn1cc(C(=O)NCCC(=N)N)cc1NC(=O)CN=C(N)N | 105% | 95.6% | 84 | 109 | 102 | 108% | 100% | 103% | 104% | 110% | 106% | 88.9% | 105% | 110% | 106% | 112% | 92.4 | – | – |
| COc1ccc(-c2c3c(N)c4c(nc3nc3c2c(C)nn3-c2ccccc2)CCCC4)cc1 | 101% | 93.4% | 68.9 | 86.8 | 77.4 | – | 23.2% | 23.6% | -25.8% (active) | – | 83.1% | 90.1% | 45.1% | 103% | 90.1% | 88.8% | 92.5 | 83.9% | 86.6% |
| COc1ccc(/C=C/C(=O)N2CCC(O)CC2)cc1OC1CCCC1 | 107% | 95% | 87.8 | 102 | 102 | – | 119% | 97.6% | 108% | 107% | 96.5% | 104% | 101% | – | 104% | 111% | 96.1 | 93.1% | 106% |
| CCOC(=O)c1cnn(CC(O)c2ccc(F)cc2)c1NC(=O)Nc1ccccc1F (configuration not stated) | 111% | 106% | 71.5 | 103 | 98.3 | – | 96.9% | 91.8% | 105% | 82.9% | 104% | 101% | 81.7% | – | 101% | 107% | 97.3 | 83.7% | 101% |
| CC(C)(C)CC(C)(C)N(CSc1ccc(Cl)cc1)CSc1ccc(Cl)cc1 | 74.4% | 16.6% | 25.5 | 76.5 | 63.8 | -7.24% (active) | -19.8% (active) | -34.5% (active) | -32.7% (active) | -25% (active) | 44.6% | 63.4% | 50.1% | 71% | 2.44% (active) | 41.4% | 66.6 | – | 45.6% |
| O=C(c1cnn2c1NC(c1ccc(F)cc1)C2)N1CCCCC1 (configuration not stated) | 104% | 104% | 89.8 | 105 | 102 | – | 105% | 108% | 107% | 103% | 106% | 102% | 98.7% | – | 103% | 106% | 99.8 | 93.4% | 109% |
| O=C1CC2c3cc(-c4cc5ccccc5o4)ccc3CCN2C(=O)N1c1ccccc1 (configuration not stated) | 83% | 89.3% | 58.8 | 78.5 | 99.6 | 82% | 68.2% | 64.1% | 57.6% | 68.1% | 88.4% | 97.9% | 84.7% | 80% | 84.6% | 99.3% | 107 | – | 81.4% |
| COc1cc(OCc2cccc(-c3ccc(C(O)c4nccs4)cc3)c2C)cc(OC)c1C=O (configuration not stated) | 60.4% | 61.8% | 22.9 | 27.7 | 25.2 | – | 37.2% | 21.2% | 53.1% | 22.1% | 59.8% | 16.5% | 15.9% | – | 21% | 48.1% | 67.1 | 2.55% (active) | 58.1% |
| CCCCC(O)Cn1ncc(C(=O)OCC)c1NC(=O)NCc1ccccc1C(F)(F)F (configuration not stated) | 104% | 99.7% | 82.6 | 96.3 | 97.4 | – | 104% | 93.9% | 87.9% | 88.6% | 98.7% | 105% | 85% | – | 99% | 108% | 106 | 84.2% | 98.7% |
| C(=C\c1ccccc1)/CN1CCN(C(c2ccccc2)c2ccccc2)CC1 | 104% | 90.4% | 70.5 | 110 | 95.1 | 69.5% | 94.4% | 90.2% | 76.4% | 77.1% | 85.7% | 101% | 87.1% | 108% | 122% | 114% | 93.4 | – | 81.7% |
| NC(=O)c1cc(I)ccc1NC(=O)COc1ccc(Cl)cc1Cl | 79.2% | 103% | 83.3 | – | 99 | 73.9% | 81.6% | 80.5% | 40.9% | 96.3% | 102% | 103% | 114% | 90.5% | 89.3% | 103% | 106 | 88.8% | 82.3% |
| COC(=O)[C@@H]1CCCN1C(=O)[C@@H]1CCCN1C(=O)[C@@H](Cc1c[nH]c2ccccc12)NC(=S)Nc1cc(C(F)(F)F)cc(C(F)(F)F)c1 | 39.9% | 65.7% | 41.4 | 83.5 | – | 99.6% | 19.9% | 22.3% | -17.5% (active) | – | 67.6% | 91% | 42% | 90.9% | 36% | 44.1% | 59.2 | 56.9% | 99.8% |
| CCSc1nnc2c3cc(Br)ccc3n(C)c2n1 | 97.8% | 102% | 63.3 | – | 90.8 | 91.5% | 102% | 107% | 92.7% | 104% | 97.2% | 105% | 98% | 105% | 90.8% | 109% | 111 | 80.9% | 109% |
| CN1CCn2c(c(Sc3ccc(C(=O)NO)cc3)c3ccccc32)C1=O | -43.3% (active) | -3% (active) | 59 | – | 36.6 | 4.23% (active) | -6.26% (active) | 1.98% (active) | 0.516% (active) | -19.9% (active) | -46.5% (active) | 24.3% | 14% | 57.4% | -44.1% (active) | -32.5% (active) | 49.3 | 50.5% | – |
| O=C(N/N=C/c1ccc2c(c1)OCO2)c1cnn2c1NC(c1ccccc1)C2 (configuration not stated) | 50.1% | 73.7% | 67.5 | 70.3 | – | – | 67.7% | 75.2% | 31.6% | 76.4% | 66.8% | 78.1% | 48.9% | – | 51.5% | 25.2% | 32.5 | 21.1% | 55.6% |
| NC(=O)c1cc(I)ccc1NC(=O)COc1ccccc1 | 34.5% | 37.4% | 52.7 | – | 43.8 | 4.14% (active) | 4.81% (active) | 4.74% (active) | 20.2% | 9.76% (active) | 15.9% | 39.1% | 78.9% | -2.65% (active) | 44.2% | 12% | 36.6 | 55.1% | 4.28% (active) |
| CCOC(=O)c1sc(NC(=O)CN2CCC(Cc3ccccc3)CC2)nc1C | 133% | 106% | 80.4 | 106 | 107 | 100% | 94.1% | 84.3% | 83.7% | – | 110% | 103% | 98.6% | 102% | 87.6% | 108% | 83.4 | – | 94.1% |
| Cc1ccc2c(c1)c(Sc1ccc(C(=O)NO)cc1)c1n2CN(C)CC1 | 7.15% (active) | 9.16% (active) | 45.9 | – | 26.8 | 6.35% (active) | -5.94% (active) | -10.5% (active) | 5.05% (active) | 1.92% (active) | 5.57% (active) | 7.36% (active) | -1.78% (active) | 21.1% | 42.4% | -7.94% (active) | 33.5 | 62.9% | 53.1% |
